# DAX1 inh-1 – NR0B1 (DAX1) inhibition | 340,000 compounds, 0.99% hits | inhibition, % at 6.75 µM | P51843 | HEK293 Gal4-DAX1 luciferase reporter, luminescence;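 active means inhibition above the mean over all tested compounds plus 3 SD, cut at about 4.2% in these data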;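 further: inhibition shows as a rise in luminescence from relieved DAX1 repression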
# Target sequence (P51843 207-470 limits assumed): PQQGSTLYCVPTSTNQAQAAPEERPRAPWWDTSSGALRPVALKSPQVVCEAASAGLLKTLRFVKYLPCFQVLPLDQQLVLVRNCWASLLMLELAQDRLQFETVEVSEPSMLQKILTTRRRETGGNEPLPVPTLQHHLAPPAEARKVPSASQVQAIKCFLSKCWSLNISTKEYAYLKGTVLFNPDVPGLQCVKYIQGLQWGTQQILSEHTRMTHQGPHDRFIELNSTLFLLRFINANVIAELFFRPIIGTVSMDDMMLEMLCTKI
# ssDAF12 agonist – activators of S. stercoralis DAF-12 nuclear receptor. HEK293 ssDAF-12/GRIP1 lit1-tk-luc reporter, luminescence; % of 3 µM dafachronic acid response. activation, % at 6.8 µM. 370,000 compounds, 1% hits. AID 652126;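 active means activation above the mean over all tested compounds plus 3 SD, cut at about 0.9% in these data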
# hcDAF12 agonist – activates DAF-12 receptor from parasite H. contortus; HEK293 hcDAF-12 lit1-tk-luc reporter, luminescence; 0% DMSO, 100% Δ7-dafachronic acid; activation, % at 6.8 µM; 370,000 compounds, 1.4% hits;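 active means activation above the mean of all tested compounds plus 3 SD, cut at about 5.5% in these data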
# hgDAF-12 ag – agonists of H. glycines DAF-12 nuclear receptor; HEK293 GAL4-hgDAF12 UAS-luciferase reporter, agonist luminescence; normalized to butyrate control; 370,000 compounds, 1.8% hits; activation, % at 6.8 µM;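 active means activation above a cutoff set at the mean of all screened compounds plus 3 SD, cut at about 10% in these data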
# DAX1 inh-2 – inhibitors of DAX1 repression of SF-1 activated StAR promoter | HEK293T StAR-luciferase reporter, SF-1/DAX-1 repression relief | inhibition, % at 6.8 µM | 370,000 compounds, 1.1% hits;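 active means inhibition above the mean over all tested compounds plus 3 SD, cut at about 3.6% in these data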;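 further: higher inhibition means more luminescence from relief of DAX-1 repression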
# A number is an active result; i = inactive; nt = no result shown. The list is not random: actives were taken first. Their share in the collection is about 4.1%.
SMILES,DAX1 inh-1,ssDAF12 agonist,hcDAF12 agonist,hgDAF-12 ag,DAX1 inh-2
O=c1[nH]c(=O)n([C@H]2C[C@H](O)[C@@H](CO)O2)cc1F,i,i,i,i,i
CCOC(=O)CC(=O)Nc1nnc(C(C)C)s1,5.3,i,i,i,i
Cc1ccc(CN2CCC(CNC(=O)Nc3ccccc3F)CC2)cc1,4.4,i,i,i,i
CN(C(=O)COC(=O)CSc1ccc([N+](=O)[O-])cc1)C1CCS(=O)(=O)C1 (stereo not given),i,1.5,i,i,i
CCc1ccc2nc3nc(C)cc(C)c3c(N)c2c1,i,i,i,i,i
CC1CCC2(CC1)NC(=O)N(CC(=O)NCCc1c[nH]c3ccccc13)C2=O (stereo not given),i,i,i,i,i
COc1ccccc1CCn1cnc(-c2ccccc2OC)c1CC(C)C,nt,i,i,i,i
Cc1ccc(NC(=O)CCNC(=O)c2ccc(Cl)cc2)cc1C,i,i,i,i,i
Oc1ccc(-c2csc(-c3cccnc3)n2)cc1O,i,i,i,13,i
CC(=O)CCc1oc2ccc(C)cc2c1Cc1ccccc1,i,1.6,6.5,i,i
CCOC(=O)[C@@]12CCCC=C1N(CCc1ccc(Cl)cc1)C(=O)[C@H]2CC(=O)NCCc1ccccc1OC,nt,i,i,i,i
O=C(Nc1ccc2c(c1)OCO2)c1cc(C2CCCCN2S(=O)(=O)Cc2ccccc2)on1 (stereo not given),nt,i,i,11,4.4
CC(C)C(=O)OCCCN1C(=O)CCC12CCC(c1ccccc1)CC2 (stereo not given),nt,i,i,i,i
N#Cc1ccc(/C=C2\CC3(OC(=O)c4cccc(F)c4)CCCN2C3)cc1 (stereo not given),nt,i,i,i,i
COC(=O)c1c(-c2cccnc2)csc1NC(=O)c1cc(C)on1,i,i,6.5,i,4.5
O=C(NCCCn1ccnc1)Nc1ccc(Cl)c(Cl)c1,i,i,5.8,i,i
C=CCN1C(C(=O)OC)CN(Cc2cn(Cc3ccc(OC)cc3)nn2)CCS1(=O)=O (stereo not given),nt,i,i,i,i
COc1ccccc1NS(=O)(=O)c1cccc(C(=O)OCc2nc3ccccc3s2)c1,i,2.7,5.6,i,i
COC(=O)[C@H](Cc1ccccc1)N[C@H](c1ccc(OC)cc1)[C@@H](O)Cc1ccccc1,nt,i,i,i,i
Cc1ccc(S(=O)(=O)N[C@H](C(=O)N2CCC(C(=O)N[C@@H](CC(=O)O)C(=O)O)CC2)C(C)C)cc1,8.8,i,i,i,i
Cc1nn(CC(=O)OC(C)C(=O)Nc2ccccc2[N+](=O)[O-])c(C)c1[N+](=O)[O-] (stereo not given),i,3.5,i,i,i
OCCc1ccc(NCCc2cccs2)cc1,nt,i,i,11,i
Nc1nc2cc3c(cc2cc1C(=O)NCCc1c[nH]c2ccccc12)OCO3,nt,i,i,i,i
NCCCn1c(C(=O)c2ccc(Cl)cc2)c2ccc(C(F)(F)F)cc2[n+]1[O-],i,i,i,i,i
O=C(CSc1cccc2cccnc12)OCC(=O)c1ccc(Br)cc1,i,i,i,i,i
SMILES,DAX1 inh-1,ssDAF12 agonist,hcDAF12 agonist,hgDAF-12 ag,DAX1 inh-2
Cc1ccc(C(=O)C2CCN(CC(=O)NCc3cccs3)CC2)cc1,nt,i,i,i,i
CC(=O)CCc1oc2ccccc2c1-c1ccccc1,i,i,i,i,i
CC(C)(C)C(=O)OC12CCCN(C1)/C(=C/c1cccnc1)C2 (stereo not given),nt,i,i,i,i
COc1cc(NC(=O)c2cc3sccc3n2C)cc(OC)c1,i,i,6.0,i,i
COc1cccc(C(=O)NNC(=O)c2ccccc2)c1,i,1.4,i,i,i
S=C(NCc1ccccn1)Nc1ccccc1Cl,i,i,5.6,i,i
COCCNC(=O)c1ccc2c3n(nc2c1)-c1ccccc1CO3,i,i,6.4,11.8,i
CSc1cnn(CCC#N)c(=O)n1,nt,1.2,6.0,i,i
O=C(NCCCn1ccnc1)Nc1ccc(Cl)cc1,i,i,i,i,i
CCOC(=O)c1sc(=NC(=O)c2cccc(C)c2)n(C)c1C,i,i,i,i,3.8
O=C(NCCN1C(=O)C2C3C=CC(C3)C2C1=O)NCc1ccccc1 (stereo not given),i,i,i,i,i
CCCCOCCCNC(=O)C[C@H]1C[C@@]2(C(=O)OC)C(=C[C@H](COCc3ccccc3)O[C@@H]2C)N(Cc2ccc(Cl)cc2Cl)C1=O,nt,i,i,i,i

# Source: PubChem
